# Test results taken from ChEMBL document CHEMBL3433997, “St. Jude Leishmania screening dataset” (2016).
# Values joined by “and” are separate entries in the source; they are usually repeats but may differ in a detail not shown here. Equal values may be shown once.
# How the values were obtained:
# Format in all cases: functional
# [1] = target: Solute carrier family 2, facilitated glucose transporter member 1 (Homo sapiens) (UniProt P11166); test: ST_JUDE_LEISH: Cytotoxicity at 2uM final concentration against transgenic Leishmania Mexicana promastigotes LmGLUT1 that are glucose transport deficient and complemented with the human glucose transporter GLUT1. Activity is measured by DNA content using SYBR green in vitro
# [2] = target: Hexose transporter 1 (Plasmodium falciparum) (UniProt O97467); test: ST_JUDE_LEISH: Cytotoxicity at 2uM final concentration against transgenic Leishmania Mexicana promastigotes LmPfHT that are glucose transport deficient and complemented with the Plasmodium falciparum hexose transporter. Activity is measured by DNA content using SYBR green in vitro
# [3] = target: Glucose transporter (Leishmania mexicana) (UniProt O61059); test: ST_JUDE_LEISH: Cytotoxicity at 2uM final concentration against transgenic Leishmania Mexicana promastigotes LmGT2 that are glucose transport deficient and complemented with the L. Mexicana glucose transporter 2. Activity is measured by DNA content using SYBR green in vitro
# Solute carrier family 2, facilitated glucose transporter member 1 (Homo sapiens), sequence (P11166 whole entry): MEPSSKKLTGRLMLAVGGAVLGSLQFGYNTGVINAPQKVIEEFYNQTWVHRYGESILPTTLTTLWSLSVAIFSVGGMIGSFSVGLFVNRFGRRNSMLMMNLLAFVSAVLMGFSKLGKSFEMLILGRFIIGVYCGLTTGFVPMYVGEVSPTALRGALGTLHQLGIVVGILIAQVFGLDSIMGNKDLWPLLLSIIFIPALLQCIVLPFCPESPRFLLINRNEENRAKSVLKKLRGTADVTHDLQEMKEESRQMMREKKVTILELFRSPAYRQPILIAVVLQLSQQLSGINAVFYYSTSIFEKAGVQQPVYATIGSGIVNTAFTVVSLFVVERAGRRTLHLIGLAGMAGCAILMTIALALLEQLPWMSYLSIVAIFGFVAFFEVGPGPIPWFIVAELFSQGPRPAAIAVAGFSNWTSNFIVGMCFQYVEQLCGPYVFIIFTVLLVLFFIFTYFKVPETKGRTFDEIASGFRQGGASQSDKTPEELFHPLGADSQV
SMILES,inhibition [1],inhibition [2],inhibition [3]
O=C(NC1CC1)c1ccc(N2CCC(Cc3ccccc3)CC2)nc1,3.46%,4.8%,-1.16%
CCOc1cc(CC)ccc1C1CCN(CCCCNC(=O)c2ccc(NC(=O)c3ccc(C#N)cc3)cc2)CC1,2.45%,0.91%,2.06%
O=c1[nH]ccc2nc(N[C@@H]3CCNC3)nc(Nc3ccc4c(c3)S(=O)(=O)CC4)c12,5.93%,1.38%,4.85%
Cc1c(Cl)cccc1N=C(S)NN=Cc1ccccn1,1.43%,2.56%,-0.2%
CCOc1ccc(N2C(N)=NC(N)=NC2(C)C)cc1,4.38%,3.86%,4.06%
CCOc1cc(Cl)c(C(C)NC(=O)c2ccccc2)cc1OCC (stereo not given),1.69%,3.65%,3.01%
O=C(Nc1ccc(CCN2CCC(c3nc(COCC(F)(F)F)c(-c4ccccc4)o3)CC2)cc1)c1ccc(F)cc1,2.62%,2.23%,-0.66%
COC(=O)c1cccc(CNCc2cccc(-c3ccc(-c4nc5cccc(C)c5[nH]4)s3)c2)c1,1.43%,0.6%,0.69%
CC(C)CCN1CCC(Oc2cccc(NC(=O)c3ccc(C(F)(F)F)cc3)c2)CC1,1.54%,-0.13%,1.09%
Cn1nc(-c2ccccc2F)c2cc(C(=O)NC3CCN(Cc4ccccc4)CC3)sc21,-0.18%,-1.6%,-1.7%
Cc1ccc(Cl)cc1N1CCN(CCCNC(=O)C2CCN(c3nc4ccccc4[nH]3)CC2)CC1,4.49%,5.2%,5.6%
CCCCCn1c(Sc2ccc(C#N)c([N+](=O)[O-])c2)nnc1-c1cccs1,2.86%,6.4%,2.32%
O=C1Nc2cccc3c2C1(CCCCN1CCC(c2cc4ccncc4[nH]2)CC1)CCC3 (stereo not given),-0.19% and 8.55%,0.01% and 8.94%,-0.84% and 8.48%
Cc1cnc(Nc2ccccc2)nc1NCCC(=O)Nc1ccccc1,6.97%,8.48%,3.62%
CCN(CC)CCN(Cc1ccc(-c2ccc(C(F)(F)F)cc2)cc1)C(=O)Cn1c(CCc2cc(F)cc(F)c2)nc(=O)c2ccccc21,1%,1.07%,1.47%
CCOC(=O)CN(c1ccc(Br)cc1OCCOc1cc(Br)ccc1N(CC(=O)OCC)C(C)C(=O)OCC)C(C)C(=O)OCC (stereo not given),1.16%,-0.2%,1.37%
Cc1ccc(/C=C/C(=O)NC2CCC(N3CCC(c4ccccc4C)CC3)CC2)cc1C (stereo not given),4.77%,4.56%,1.93%
CCN(CC)CCN(Cc1ccc(-c2ccc(C(F)(F)F)cc2)cc1)C(=O)Cn1c(SCc2ccc(F)cc2)cc(=O)c2ccccc21,1.74%,-0.14%,1.57%

SMILES,inhibition [1],inhibition [2],inhibition [3]
Cc1cccc2nc(-c3cccc(-c4ccc(NC(=O)Nc5ccc6c(c5)OCO6)cc4)c3)[nH]c12,1.72%,0.05%,2.58%
CN=c1nc(NN=Cc2ccccc2Cl)[nH]c(=Nc2cccc(C(F)(F)F)c2)[nH]1,8.53%,8.1%,4.76%
COc1cc(CN2CCC(NC(=O)[C@H](Cc3ccccc3)NC(=O)Nc3ccc(Oc4ccccc4)cc3)C2)ccc1O (stereo not given in full),0.58%,1.77%,-3.37%
Fc1cc(Cl)ccc1Nc1ccnc(Nc2ccc3cn[nH]c3c2)n1,12.7%,10.7%,5.1%
CN1CCCC(CN2CCN(Cc3ccc(-c4ccc(-c5nc6cc(F)ccc6[nH]5)s4)cc3)CC2)C1 (stereo not given),5.94%,5.97%,4.47%
COCCNCc1cccc(-c2ccc(CNC3CCN(Cc4ccccc4)CC3)cc2)c1,1.41%,3.3%,4.63%
Cc1cccc(CNc2nc(C)cc(N[C@@H](CC(C)C)C(=O)NCc3cccc(F)c3)n2)c1,4.53%,3.4%,-0.42%
CC(C)CCCC(C)(C)NC[C@@H](O)[C@H](Cc1ccccc1)NC(=O)c1cccc(OCC2CC2)c1,1.19%,1.25%,1.85%
CNC(=O)CSc1nnc(-c2ccc(C)cc2)c(-c2ccc(C)cc2)n1,2.46%,2.74%,1.88%
COc1cccc2c(NN=Cc3ccccc3F)ccnc12,7.43%,7.62%,2.85%
Fc1ccc2[nH]c(-c3cccc(-c4ccc(CNCc5ccccc5)cc4)c3)nc2c1,7.37%,9.95%,4.2%
CCCNCc1ccc(-c2ccc(CN(CCOC)C(=O)COc3ccccc3Cl)cc2)nc1,-0.3%,1.54%,-1.95%
Cc1nnc(Sc2ncnc3scc(-c4ccc(F)cc4)c23)s1,2.38%,3.03%,1.02%
FC(F)(F)c1ccc2c(NCCc3ccccc3)ccnc2c1,4.24%,5.12%,3.79%
Cc1cccc(C)c1CNc1ccnc2cc(C#N)ccc12,3.83%,3.15%,2.98%
CCC1CCCCN1S(=O)(=O)c1ccc(NC(=O)c2cc(C)on2)cc1 (stereo not given),2.22%,0.15%,3.74%
O=c1cc(NCCCNCc2cc(Br)cs2)[nH]c2ccccc12,3.94%,2.8%,2.59%
